Source: PubChem BioAssay AID1063 (University of Pittsburgh Molecular Library Screening Center, 2008)
Hit rate of the full screen: of about 200,000 compounds, about 18,000 (9%) were called active. Shown is part of a subset that was picked to be rich in actives. Unmarked numbers belong to inactive results. No stated cut-off is given here; in the data, active means inhibition above about 50%; inactive means the rest.

Assay: Leishmania major promastigote growth inhibition, primary screen (AID 1063);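 further: promastigotes grown with compound for 44 hours at 28 °C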
Details: Leishmania major promastigotes, resazurin fluorescence viability; at 10 µM; stronger effect = higher value

Compared with `Cc1ccccc1NC(=O)Cn1c(=O)n(CC2CCCO2)c(=O)c2ccccc21` (stereo unspecified), `CNC(=O)NC(=O)CSc1nnc(-c2ccc(F)cc2)n1CC1CCCO1` (stereo unspecified) is higher in inhibition: -7.76% for the first, -2.36% for the second.

Going from `Cc1cc(C)c(C#N)c(N2CCC(C(N)=O)CC2)n1` to `CCOc1ccc(OCC)c(NC(=O)C2CCN(S(=O)(=O)c3c(C)noc3C)CC2)c1`, the inhibition rises from -0.97% to 26.8%.

Compared with `Cc1csc(NC(=O)Nc2ccccc2[N+](=O)[O-])n1`, `Nc1ccc(C(=O)OCC(=O)NC2CCCc3ccccc32)cc1[N+](=O)[O-]` (stereo unspecified) is lower in inhibition: 4.81% for the first, -5.78% for the second.

Compared with `O=C(Oc1cccc(NC2=NS(=O)(=O)c3ccccc32)c1)c1ccncc1`, `O=C(COC(=O)c1ccncc1)c1ccccc1` is lower in inhibition: -2.71% for the first, -4.89% for the second.

Going from `O=C(N/N=C/c1ccc(OCc2ccccc2)cc1)c1ccc(O)cc1` to `O=C(CSc1ccc(/C=N/NC(=O)c2cccc(F)c2)o1)Nc1ccccc1`, the inhibition falls from 12.5% to -5.63%.

Going from `CCC1SC(CC)C(=O)N(CC(=O)NC2CCCCC2)C1=O` (stereo unspecified) to `CCC(C)NC(=O)CN(C1CCCCC1)S(C)(=O)=O` (stereo unspecified), the inhibition rises from -5.41% to 1.28%.

Compared with `Cc1cc(C(=O)OCC(=O)N2c3ccccc3NC(=O)C2(C)C)c(C)n1-c1ccccc1`, `CC1(C)C(=O)Nc2ccccc2N1C(=O)COC(=O)Cn1cnc2ccccc2c1=O` is lower in inhibition: 21.6% for the first, -3.68% for the second.

Compared with `COc1ccc(-c2csc(-c3cccs3)n2)cc1OC`, `COc1ccc(NC(=O)CN(Cc2ccccc2)S(C)(=O)=O)cc1OC` is lower in inhibition: 0.19% for the first, -6.14% for the second.

Going from `CCOc1ccc(-c2ccc(SCC(=O)N3CCOCC3)nn2)cc1` to `CCOc1ccc(NC(=O)CN2CCN(CC(=O)Nc3ccc(OC)cc3)CC2)cc1`, the inhibition rises from -2.79% to 39.6%.

First: Cc1ccc(Cc2nc(-c3cccc(C)c3)no2)cc1
Second: Cc1ccc(-c2noc(CC(c3ccccc3)c3ccccc3)n2)cc1
The inhibition of the first is lower: -3.66% for the first, 7.54% for the second.

First: Cn1cc(/C=C/C(=O)N2CCCC(C(=O)c3ccc(C(F)(F)F)cc3)C2)cn1 (stereo unspecified)
Second: CC(=O)NC(Cc1ccc(F)c(F)c1)C(=O)NC1CCN(C(=O)c2ccc(C)cc2)CC1 (stereo unspecified)
The inhibition of the first is lower: -7.13% for the first, -6.89% for the second.

Going from `Brc1cc(/C=N/n2cnnc2)oc1Br` to `Cc1cc(-c2ccc(/C=N/n3cnnc3)o2)c([N+](=O)[O-])cc1C`, the inhibition rises from -0.54% to 2.14%.

Going from `S=c1[nH]nc(NCCc2ccccc2)s1` to `COC(=O)C1=C(C)N(C)C(=S)NC1c1ccccc1` (stereo unspecified), the inhibition rises from -6.01% to -3.63%.

Going from `COc1ccc(CCNC(=O)CN(c2ccccc2)S(C)(=O)=O)cc1` to `COC(=O)c1ccccc1NC(=O)CN(Cc1ccc(Cl)cc1)S(C)(=O)=O`, the inhibition rises from -6.75% to 36.9%.

First: COc1ccccc1N1CCN(C(=O)CN(Cc2ccc(Cl)cc2)S(C)(=O)=O)CC1
Second: O=C(CN1CCN(c2ccc(Cl)cc2)CC1)NCc1cccs1
The inhibition of the first is higher: -0.49% for the first, -4.73% for the second.

First: Cc1nc2ccccn2c1C(=O)NN=C1CCN(C)CC1
Second: Cc1cc(C(=O)N/N=C/c2ccc(N3CCOCC3)cc2)c(C)o1
The inhibition of the first is higher: 35.4% for the first, 7.7% for the second.

First: CCOc1cnc(C(=O)NNC(=O)c2ccccc2Br)o1
Second: Cc1ccc(NC(=O)NNC(=O)c2sccc2-n2cccc2)cc1
The inhibition of the first is higher: -1.9% for the first, -8.12% for the second.

First: COC(=O)C1NN=C(C(=O)c2ccc(Br)cc2)C1c1cccc(Br)c1 (stereo unspecified)
Second: CCOC(=O)c1ccc(N2C(=O)CC(N3CCN(C(=O)c4ccccc4)CC3)C2=O)cc1 (stereo unspecified)
The inhibition of the first is higher: 24.8% for the first, -1.97% for the second.

First: COc1cccc(N(Cc2nnc3n2CCCCC3)C(=O)Nc2ccccc2F)c1
Second: COC(=O)c1ccc(Oc2nc(Nc3ccc(F)cc3)nc(N3CCCC3)n2)cc1
The inhibition of the first is lower: -3.13% for the first, 2.39% for the second.

Compared with `O=C(Oc1cccc(O)c1)C1CCCCC1`, `CCN(C(=O)Cc1nc(N)n[nH]1)C1(C(=O)Nc2ccccc2)CCCCC1` is lower in inhibition: -0.1% for the first, -8.2% for the second.

Compared with `Cc1ccc(S(=O)(=O)Nc2nc(N)n(-c3ccccc3)n2)cc1`, `Cc1ccc2nc(COc3ccc(N(C)S(=O)(=O)c4ccccc4)cc3)cc(=O)n2c1` is higher in inhibition: -11% for the first, -0.08% for the second.

Going from `CCC(=O)Nc1c(S(=O)(=O)c2ccccc2)c2nc3ccccc3nc2n1Cc1ccccc1` to `O=C(NCCc1ccccc1)/C(=C\c1ccc([N+](=O)[O-])cc1)NC(=O)c1ccccc1`, the inhibition falls from 32.2% to -2.32%.

First: Cc1noc(/C=C/N(C)C)c1S(=O)(=O)N1CCCC(C(=O)NCc2ccco2)C1 (stereo unspecified)
Second: CCOC(=O)C1CCN(C(=O)C2CCN(S(=O)(=O)c3c(C)noc3C)CC2)CC1
The inhibition of the first is lower: -6.58% for the first, -2.98% for the second.

Compared with `O=C(C1CCN(S(=O)(=O)Cc2ccccc2)CC1)N1CCCc2ccccc21`, `Cc1c(NC(=S)NC(=O)CCc2ccccc2)c(=O)n(-c2ccccc2)n1C` is lower in inhibition: 24.6% for the first, -2.93% for the second.

First: CC1=C(C(=O)N(C)C)C(c2ccccc2OC(F)F)NC(=O)N1 (stereo unspecified)
Second: CCN(CC)CC(=O)Nc1sc2c(c1C(=O)c1ccccc1C)CCC2
The inhibition of the first is lower: -4.21% for the first, 47.2% for the second.

First: CCOC(=O)C1(Cc2ccc(Cl)cc2)CCN(C(=O)C2=NNC(=O)CC2)CC1
Second: CCC1(CC)NC(=O)N(CC(=O)OCC(=O)NC(=O)c2ccccc2)C1=O
The inhibition of the first is lower: 0.36% for the first, 10.3% for the second.

Compared with `Cc1nnc(SCC(=O)N/N=C/c2cn(-c3ccccc3)nc2-c2ccc(F)cc2)n1-c1ccccc1`, `COc1ccc(-n2cc(CN(C)Cc3n[nH]c(=O)[nH]3)c(-c3cccc(F)c3)n2)cc1` is higher in inhibition: -0.75% for the first, 2.9% for the second.

Compared with `OC1CCCN(c2ncnc3c2nnn3Cc2c(F)cccc2Cl)C1` (stereo unspecified), `O=C(c1ccc(F)cc1)n1cc(C(=S)N2CCOCC2)c2ccccc21` is higher in inhibition: -5.48% for the first, -2.86% for the second.

Going from `CC(=O)NC1C(Oc2ccc(C=O)cc2)OC(COC(C)=O)C(OC(C)=O)C1OC(C)=O` (stereo unspecified) to `COCCCNC(=O)C1CCC(CNS(=O)(=O)c2ccc(OC)cc2)CC1` (stereo unspecified), the inhibition falls from -1.48% to -4.6%.

Going from `CCCCCCCCCOC1OC(CO)C(O)C(O)C1NC(C)=O` (stereo unspecified) to `CCOc1cccc(/C=N/NC(=S)NCCN2CCOCC2)c1O`, the inhibition falls from 16.4% to 4.68%.

Compared with `Cc1nn(CCOc2ccc(Br)cc2)c(C)c1[N+](=O)[O-]`, `COc1ccc(-c2cc(C)nc3nc(N)nn23)cc1` is higher in inhibition: -0.48% for the first, 0.56% for the second.

Compared with `COc1ccccc1CN(C)c1nnnn1-c1ccccc1`, `C=CCNC(=O)/C(=C\c1cccc([N+](=O)[O-])c1)NC(=O)c1ccccc1` is lower in inhibition: 6.46% for the first, -2.62% for the second.

Compared with `CN1C(=O)/C(=C/c2ccco2)SC1=Nc1cccc(C(=O)O)c1`, `O=C1N/C(=N\N=C\c2ccco2)SC1Cc1ccc(F)cc1` (stereo unspecified) is lower in inhibition: -6.02% for the first, -16.9% for the second.

Compared with `Cc1cc([N+](=O)[O-])c(-c2ccc(/C=N/n3cnnc3)o2)cc1Cl`, `Cc1ccc(N2C(=O)SC(N(CC(=O)O)c3ccc(C)cc3)C2=O)cc1` (stereo unspecified) is lower in inhibition: 2.86% for the first, -0.34% for the second.

First: CCNC(=S)Nc1ccc(OC(F)(F)F)cc1
Second: COC(=O)[C@H](C)NC(=O)Nc1ccc(OC(F)(F)F)cc1
The inhibition of the first is higher: -1.95% for the first, -4.5% for the second.

First: COc1ccc(OC)c(CNC(=O)c2cc(=O)[nH]c3ccc(S(=O)(=O)N4CCCC4)cc23)c1
Second: O=C(O)COc1ccc(/C=N/O)cc1Br
The inhibition of the first is lower: -4.76% for the first, -4.34% for the second.

In the case of `Cc1cc(C(C)(C)C)cc(C)c1N`, the inhibition is reported as 3.48%.

With `CCNc1ccc(C(=O)OCC(=O)N2c3ccccc3NC(=O)C2(C)C)cc1[N+](=O)[O-]` the inhibition was 54.4% (active).
For `Cc1ccc(-c2noc(CN3CCN(Cc4ccccc4)CC3)n2)cc1`, the inhibition was 52.1% (active).
For `COc1ccc(CNC(=O)CN(Cc2ccc(Cl)cc2)S(C)(=O)=O)cc1`, the inhibition was 57.5% (active).
In the case of `COc1ccc(OC)c(NC(=O)CN(Cc2ccc(Cl)cc2)S(C)(=O)=O)c1`, the inhibition is reported as 90.1% (active).
For `O=C(NC1CCc2ccccc21)C12CN(Cc3ccccc3)CC1C(c1cccc([N+](=O)[O-])c1)=NO2` (stereo unspecified), the inhibition was 58.3% (active).
With `COC(=O)C1=C(C)N(C)C(C)=C(C(=O)OC)C1c1cccc(Br)c1` the inhibition was 52.8% (active).
In the case of `CCOc1ccc(Nc2nc(Cl)nc(N3CCN(c4ccc(OC)cc4)CC3)n2)cc1`, the inhibition is reported as 53% (active).
With `Cc1ccc(S(=O)(=O)c2c(N)n(C)c3nc4ccccc4nc23)cc1` the inhibition was 99.1% (active).
In the case of `Cc1noc(/C=C/c2ccco2)c1S(=O)(=O)N1CCC(C(=O)N2CCc3ccccc32)CC1`, the inhibition is reported as 66.6% (active).
For `Cc1noc(/C=C/c2ccco2)c1S(=O)(=O)N1CCC(C(=O)Nc2ccc(Cl)cn2)CC1`, the inhibition was 74.5% (active).
In the case of `O=C(N/N=C/c1ccc([N+](=O)[O-])o1)c1cn(-c2ccccc2)nc1-c1ccc(F)cc1`, the inhibition is reported as 63.2% (active).
For `CC(=O)NC1C(OCc2ccccc2)OC(COC(C)=O)C(OC(C)=O)C1OC(C)=O` (stereo unspecified), the inhibition was 55.7% (active).
With `CC(C)CC[n+]1ccn(C2=C([O-])c3ccccc3C(=O)/C2=N\S(=O)(=O)c2ccccc2)c1` the inhibition was 77.1% (active).
For `Cc1ccc(Cl)cc1-c1ccc(/C=N/n2cnnc2)o1`, the inhibition was 64.2% (active).
In the case of `CNC(=S)N/N=C/c1ccc(N2CCOCC2)s1`, the inhibition is reported as 90.2% (active).
With `COC(=O)Cc1ccc(OCC(=O)Nc2ccc(OC(F)(F)F)cc2)cc1` the inhibition was 54.1% (active).
In the case of `Cc1cc(N)n2nc(-c3ccc(C(C)(C)C)cc3)cc2n1`, the inhibition is reported as 80.3% (active).
For `CN(C)CCNC(=O)/C(=C/c1cccc([N+](=O)[O-])c1)NC(=O)c1ccccc1`, the inhibition was 68.3% (active).
